Results as given in PubChem BioAssay AID1347069 (National Center for Advancing Translational Sciences (NCATS), 2019).
Screen size: about 44,000 compounds; fewer than 10 were called active. Calls come from the whole dose curve; as a rule, active = well fitted inhibition curve with a large enough effect; inconclusive = small, poorly fitted or top-dose-only effect; inactive = flat fitted curve, though single readings scatter. These entries were drawn from the full list.

Target: Tumor susceptibility gene 101 protein (Homo sapiens) (UniProt Q99816)
Experiment: qHTS Validation Assay for Inhibitors of HIV-1 Budding by Blocking the Interaction of PTAP/TSG101: Sytravon Library Screen; note: 0% is about no effect
Conditions: Fluorescence polarization, FITC-PTAP peptide/Tsg101, 20 min; series mostly up to 115 µM; activity change, negative = inhibition: at the top concentration
Source text: Stages of the HIV-1 replication cycle, specifically virus assembly and release, provide underexploited targets for the development of novel antiviral inhibitors. The late stages of HIV-1 replication are mediated by the Gag precursor protein, Pr55Gag. Expression of Pr55Gag is both necessary and sufficient for the production of virus-like particles from Gag-expressing cells. The Gag protein hijacks key host proteins involved in endocytic machinery of the host cell to promote endosomal processing and viral budding. The budding process requires a direct interaction between a […] (PTAP) motif in the p6 domain of Gag and the cellular endosomal sorting protein known as Tsg101. In this way, the Gag PTAP motif promotes the host cells to recruit viral particles to the plasma membrane where the new viral particles are released, effectively turning the host cells into viral factories. A fluorescence polarization assay has been developed to quantitatively measure the PTAP-Tsg101 interaction which can be used to screen for inhibitors of this interaction. This assay was run against the NCGC Sytravon Library collection. NIH Molecular Libraries Probe Production Network [MLPCN] NIH Chemical Genomics Center [NCGC] Grant: R03 MH087464-01A1 PI Name: Dr. Eric Freed, NCI
Two uL of the Tsg101 binding domain in buffer (10 mM HEPES pH 7.5; 0.15 M NaCl, 0.01% Tween 20; 3 mM EDTA;0.1 mM TCEP) was dispensed into Greiner black MB 1536-well plates (final concentration 10 uM). Then, 23 nL of compounds or DMSO were delivered to each well using a pin tool. Finally, 2 uL of a FITC-labeled peptide containing the PTAP motif (1) in the same buffer was dispensed (50 nM final concentration) and the binding was allowed to proceed for 20 min. at r.t. Fluorescent polarization was determined using FITC excitation and polarized emission filters on a Perkin Elmer Envision. Assay cut-off (positive/negative criteria): Actives defined by CRC class, <25 µM; Efficacy <60% inhibition. The total fluorescent intensity from S and P channels will be used to flag fluorescent compounds.

Sequence of Tumor susceptibility gene 101 protein (Homo sapiens) (Q99816 whole entry, looked up): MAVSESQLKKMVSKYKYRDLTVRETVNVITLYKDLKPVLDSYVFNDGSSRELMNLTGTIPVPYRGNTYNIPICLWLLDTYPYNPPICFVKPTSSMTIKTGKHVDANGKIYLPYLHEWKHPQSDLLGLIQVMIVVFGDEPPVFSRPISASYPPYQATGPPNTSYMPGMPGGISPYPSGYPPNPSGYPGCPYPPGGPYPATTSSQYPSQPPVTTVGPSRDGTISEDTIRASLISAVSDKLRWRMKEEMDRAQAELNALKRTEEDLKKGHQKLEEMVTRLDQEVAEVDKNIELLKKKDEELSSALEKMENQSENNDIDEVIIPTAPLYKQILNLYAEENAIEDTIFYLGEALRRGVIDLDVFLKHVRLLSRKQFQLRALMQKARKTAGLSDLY

Activity change, negative = inhibition, inactive:
O=C(Cn1ncc2c3ccccc3n(Cc3ccccc3)c2c1=O)NC1CCCCCC1 -1.3%, Cc1nc2ccc(S(=O)(=O)N(CC(=O)Nc3ccc(F)cc3)Cc3ccccc3)cc2s1 1.33%, COc1ccc(OCc2ccc(-c3nc(C#N)c(N4CCN(c5ccccc5)CC4)o3)o2)cc1 -0.55%, COc1ccc(CCN2C(=O)c3oc4cc(C)cc(C)c4c(=O)c3C2c2ccccc2F)cc1OC (stereo not given) -1.25%, COC(=O)c1ccc(NC(=O)c2cnn(-c3ccc(Cl)cc3)c2C2CCN(C(=O)OC(C)(C)C)CC2)cc1 -0.729%, CC(=O)c1ccc(NC(=O)CSc2c(C(C)C)cnc3c2c(=O)n(C)c(=O)n3C)cc1 -0.533%, COc1ccc(NC(=O)c2sc3nc[nH]c(=O)c3c2C)cc1 2.47%, CCCCCCn1nnc2sc(-c3ccccc3)cc2c1=O 1.81%, Cc1csc2nc(COC(=O)c3ccccc3NC(=O)c3ccccc3Cl)cc(=O)n12 -4.86%, COc1ccc(-n2c(SCC(=O)Nc3ccc(Cl)c(C)c3)nc3n[nH]c(C)c3c2=N)cc1 -0.559%, CCC(=O)Nc1ccccc1-c1nc2ccccc2n(CC(=O)Nc2ccc(C)c(C)c2)c1=O -2.55%, Cc1ccc(Cl)cc1N1CCN(C(=O)c2cccn3c(=O)c4cc(Cl)ccc4nc23)CC1 1.96%, COc1ccc(-c2cc(-c3ccccc3)nc3c2COc2ccc(Cl)cc2-3)cc1 -2.13%, COc1ccc(-c2nc3sc(CCNS(=O)(=O)c4ccc(F)c(C)c4)c(C)n3n2)cc1 -2.15%, Cc1cn(C)c(CC(=O)NCc2ccccc2)c1C(=O)O -6.7%, CCSc1ncc(Cl)c(C(=O)Nc2c(C(=O)c3ccccc3)oc3ccccc23)n1 0.154%, COc1ccccc1N1CCN(C(=O)C2CCN(S(=O)(=O)c3c(C)noc3/C=C/c3ccc(C)cc3)CC2)CC1 0.416%, O=C(COc1ccc(Cl)cc1)N(Cc1ccco1)Cc1ccco1 1.1%, CC1(C)N=C(SCc2ccccc2Cl)c2ccccc2N1 -5.04%, CC(C)(C)c1ccc(C(=O)Nc2ccc3c(c2)CCCN3C(=O)c2cccs2)cc1 -7.67%, CCc1ccccc1N(C)C(=O)C1CCCN(c2ncnc3onc(-c4ccc(F)cc4)c23)C1 (stereo not given) -3.7%, COc1cccc(C(=O)NCC(=O)OCc2cc(=O)n3ccsc3n2)c1 1.45%, CCCCNC(=O)c1cc(-c2ccc(Cl)c(Cl)c2)on1 0.656%, CCOC(=O)C1CCN(c2nc3c(S(=O)(=O)c4ccc(CC)cc4)nnn3c3ccc(Cl)cc23)CC1 3.23%, CC(=O)N1c2ccc(S(=O)(=O)N3CCCCCC3)cc2CC1C(=O)NCc1ccccc1C (stereo not given) 1.47%, COc1ccc(CCNC(=O)CN2C(=O)COc3ccc(S(=O)(=O)N4CCCC4)cc32)cc1OC -6.56%, Cc1nn(-c2ccc(N3CCCCC3)nn2)c(C)c1CCC(=O)NCc1ccccc1F 1.09%, O=C(Nc1cc(Cl)cc(Cl)c1)c1ccc2c(c1)N(Cc1cccc(Cl)c1)C(=O)c1ccccc1S2=O (stereo not given) 0.631%, COc1ccccc1-c1ccnc2[nH]n(-c3ccccc3)c(=O)c12 -10.8%, O=C(c1cccc(Br)c1)N1CCN(Cc2cc(=O)n3nc(-c4ccccc4)sc3n2)CC1 -0.0587%, COc1ccc(Cc2nc3ccc(C(=O)NCc4ccccc4C)cc3o2)cc1 0.514%, CCCCCn1c(CCCNC(=O)c2ccccc2OC)nc2ccccc21 -6.58%, CCOC(=O)C1CCC(CN(Cc2ccc(OC)cc2)S(=O)(=O)c2ccc(F)c(C(=O)Nc3cc(C)ccc3C)c2)CC1 (stereo not given) -0.621%, CSc1ccc(C2c3c(oc4ccccc4c3=O)C(=O)N2CCCN2CCOCC2)cc1 (stereo not given) -5.71%, COc1ccc(S(=O)(=O)c2c(Nc3cccc(Cl)c3)sc(C(=O)c3ccccc3)c2N)cc1 1.26%, O=C(COCc1cc(-c2ccc3c(c2)OCO3)on1)N1CCN(c2cccc(Cl)c2)CC1 1.37%, CCCN1C(=O)C(O)(CC(=O)c2ccc(CC)cc2)c2cc(Br)ccc21 (stereo not given) -0.282%, Cc1ccc(NC2=C(c3ccc(C(F)(F)F)cc3)C(=O)c3ccccc32)cc1F -2.86%, O=C(NC1CC(=O)N(c2ccc(Cl)cc2)C1)C1CCCC1 (stereo not given) 1.05%, Cc1ccc(-n2nc(C)c3c(C)cc(=O)n(CC(=O)Nc4ccc(C(C)C)cc4)c32)cc1 -0.986%, COc1ccc(NC(=O)CN2CCCN(Cc3ccccc3)S2(=O)=O)cc1 4.58%, Cc1cccc(-c2nc(SCC(=O)Nc3cc(C)on3)c3c(=O)n(C)c(=O)n(C)c3n2)c1 -8.93%, Cc1ccc(NC(=O)c2ccc3[nH]c(C)cc(=O)c3c2)c(C)c1 -2.8%, CCCCn1c(=O)c2oc3ccccc3c2n(CC(=O)Nc2ccccc2OC)c1=O 3.66%, Cn1c(=O)c2c(-c3ccccc3Br)n(Cc3ccccc3)cc2n(C)c1=O -2.21%, COc1cc(OC)c(NC(=O)c2cnc(N3CCCC3)nc2C)cc1Cl -0.674%, Cc1oc2ccc(O)c(CN3CCCCC3)c2c1C(=O)Nc1cccc(C(F)(F)F)c1 -2.89%, CNC(=O)c1ccc(-c2nc(CN3CCc4ccccc43)c(C)o2)cc1 -3.21%, CCOC(=O)c1[nH]c(C)c(CCC(=O)NCc2ccccc2C)c1C 1.29%, O=C(CNS(=O)(=O)c1cccs1)N1CCN(c2ccccc2Cl)CC1 1.11%, CCc1nnc(SCc2nc(-c3cccc(C)c3)oc2C)c2cc3sc(C)cc3n12 0.355%, Cc1cc(C)c2oc(C(=O)Nc3c(C(=O)Nc4ccccc4)oc4ccccc34)cc(=O)c2c1 -3.4%, COc1ccc(-c2nc3ccc(C(=O)NCc4ccc(C)cc4)cc3nc2-c2ccc(OC)cc2)cc1 -6.79%, Cc1c(Cl)cccc1-c1ccc(CNCCCSc2nnnn2C)o1 0.191%, O=C(Nc1ccc(Oc2ccccc2)cc1)C1CCN(S(=O)(=O)c2ccc(Cl)cc2)CC1 -2.62%, COc1ccc(NC(=O)Nc2cccc(-c3noc(C)n3)c2)cc1 -0.369%, Cc1ccccc1-n1c(=O)c2ccccc2n(Cc2ccc(F)cc2)c1=O -2.61%, CCCN(CCC)CCCNC(=O)Cn1cc2c(n1)-c1c(oc(C(=O)N3CCCC3)c1C)CC2 0.792%, COC(=O)CN1C(=O)CSc2ccc(S(=O)(=O)Nc3cc(C)ccc3C)cc21 0.45%, CCc1ccc(NC(=O)c2cnc3c(-c4ccccc4)c(C)nn3c2C)cc1 -1.8%
